The text below walks through data of PubChem BioAssay (NCATS).

Records with an inconclusive call do not appear. Calls of active or inactive are those of the source. Unless noted, the call rests on the fitted dose curve; in most records, active means well fitted curve in the direction sought with a large enough effect; inconclusive means small, poorly fitted or top-dose-only effect, or another doubt; inactive means no such curve, though single readings can be large; an effect the other way counts as inactive or inconclusive.

Experiment [1] can be described thus: P-glycoprotein substrates identified in KB-8-5-11 adenocarcinoma cell line, qHTS therapeutic library screen (AID 1346987). Further: on the % scale 0 is the no-effect control and ±100 the full control effect; nearly all actives have a fitted effect of over 65% in size. The method in brief: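 KB-8-5-11: colchicine-selected sub-line of KB-3-1 over-expressing P-gp; assay medium lacked colchicine. 72 h drug exposure at 37 degree C, CellTiter-Glo.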
(Quantitative high-throughput screening tests each substance at several concentrations.)

Experiment [2] has as its system Zika virus NS2B-NS3 protease (unlinked complex). The experiment is described as follows: Primary screen GU Rhodamine qHTS for Zika virus inhibitors: Unlinked NS2B-NS3 protease assay (AID 1347159). Further: on the % scale 0 is the no-effect control and ±100 the full control effect; nearly all actives have a fitted effect of over 60% in size. The essentials:
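Noncovalent NS2B hydrophilic domain/NS3 protease complex (25 nM final) in 10 mM Tris-HCl pH 8.0, 0.01% Tween 20, preincubated 15 min with compounds (up to 114 microM), then 1.5 microM Rhodamine110 substrate. Fluorescence change over 15 min fitted to 4-parameter Hill.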

A short description of experiment [3]: Primary qHTS for inhibitors of nuclear receptor binding SET domain protein 2 (NSD2) in an isogenic RCH-ACV NSD2 p.E1099K mutant (9B) (AID 1645876). Further: nearly all actives have a fitted effect of over 70% in size. Further: potency means the concentration at half of the fitted maximal effect. On activity change, negative = viability loss: on the % scale 0 is the no-effect control and ±100 the full control effect.
Experiment [4] relates to CRL-7250. The experiment in a line: Cytotoxic Profiling of Annotated Libraries Using Quantitative High-Throughput Screening (AID 1296008). Further: nearly all actives have a fitted effect of over 60% in size. On max response: on the % scale 0 is the no-effect control and ±100 the full control effect. The following applies: Five cell lines viability, CellTiter-Glo ATP luminescence, 48-72 h; max response: stronger effect = lower value. The essentials:
(§1)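 Cells exposed to compounds for 48 or 72 hr at 37 degrees Celsius. Viability read as ATP-coupled luminescence with CellTiter-Glo after 10 min at room temperature.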
For orientation: In ATP-based viability assays light output follows the ATP content of the culture.

Experiment [5] relates to KB-3-1. The description is as above. The following applies: Five cell lines viability, CellTiter-Glo ATP luminescence, 48-72 h; max response: stronger effect = lower value. The essentials:
as §1

In experiment [6] the test system is HACAT. The experiment is described as follows: qHTS assay to identify novel small-molecules to repurpose for Merkel cell carcinoma treatment (AID 1296009). Further: nearly all actives have a fitted effect of over 60% in size. The following applies: MCC and control cell lines, CellTiter-Glo viability, 72 h; at 44.8 µM (top of the series) unless noted. The essentials:
(§2)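 Cells were incubated with compound for 72 hr at 37 degree celsius before CellTiter-Glo addition. Luminescence was normalized with no-cell wells as full cytotoxicity and DMSO as baseline.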

Experiment [7] in a line: P-glycoprotein substrates identified in KB-3-1 adenocarcinoma cell line, qHTS therapeutic library screen (AID 1346986). Further: nearly all actives have a fitted effect of over 60% in size. The method in brief: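 Compounds were tested in dose-response against KB-3-1 and KB-8-5-11 cells at 37 degree C for 72 h, and viability was measured by luminescence. AC50 values came from curve fitting with class-based activity calls.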
Experiment [8] can be described thus: Primary qHTS for inhibitors of nuclear receptor binding SET domain protein 2 (NSD2) in an RCH-ACV wild type WT cells (2C) (AID 1645877). Further: nearly all actives have a fitted effect of over 70% in size. Further: potency means the concentration at half of the fitted maximal effect. On activity change, negative = cell killing: on the % scale 0 is the no-effect control and ±100 the full control effect.
The subject of experiment [9] is SKOV3. The experiment in a line: Primary qHTS to identify gynecologic anti-cancer compounds using libraries of approved drugs and bioactive compounds (AID 1345084). Further: on the % scale 0 is the no-effect control and ±100 the full control effect; nearly all actives have a fitted effect of over 55% in size. The following applies: Gynecologic cancer cell panel viability, ATPlite luminescence, 48 h; series mostly up to 57.5 µM. The method in brief:
(§3)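 Cells, 1,000 per well, plated 16 h, then exposed 48 h at 37 C to compounds. Viability by ATPlite luminescence after 15 min at room temperature.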

In experiment [10] the target is Cytochrome P450 2D6 (Homo sapiens) (UniProt P10635). The experiment is described as follows: Cytochrome P450 family 2 subfamily D member 6 (CYP2D6) small molecule antagonists: luciferase biochemical (cell-free) qHTS assay (AID 1645840; active means well fitted curve in the direction sought with a large enough effect in the repeat runs; an effect the other way counts as inactive or inconclusive; further: nearly all actives have a fitted effect of over 55% in size; further: potency means the concentration at half of the fitted maximal effect; on activity change, negative = inhibition: on the % scale 0 is the no-effect control and ±100 the full control effect). The essentials:
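P450-Glo luminescent screen: recombinant CYP2D6 enzyme–proluciferin substrate mix preincubated with compound 10 min at room temperature, then NADPH regeneration added for 1 h at room temperature. Detection reagent added for 20 min; luciferin light read as relative luminescence units.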

Experiment [11] deals with NIH3T3. The experiment in a line: qHTS assay to identify novel small-molecules to repurpose for Merkel cell carcinoma treatment (AID 1296009). Further: nearly all actives have a fitted effect of over 60% in size. The following applies: MCC and control cell lines, CellTiter-Glo viability, 72 h; at 44.8 µM (top of the series) unless noted. The essentials: as §2
Experiment [12] concerns CRL-7250. The experiment is described as above. The following applies: MCC and control cell lines, CellTiter-Glo viability, 72 h; series mostly up to 92 µM. The method in brief: as §2
In experiment [13] the test system is HeLa. The experiment is described as follows: Primary qHTS to identify gynecologic anti-cancer compounds using libraries of approved drugs and bioactive compounds (AID 1345084). Further: on the % scale 0 is the no-effect control and ±100 the full control effect; nearly all actives have a fitted effect of over 55% in size. The following applies: Gynecologic cancer cell panel viability, ATPlite luminescence, 48 h; series mostly up to 57.5 µM. The essentials: as §3
Experiment [14] concerns the target Catechol O-methyltransferase (Homo sapiens) (UniProt P21964). The experiment in a line: Confirmatory Screen for Target Class Profiling of Small Molecule Inhibitors of Methyltransferases (AID 1745852). The following applies: MTase-Glo luminescence, SAH detection, recombinant enzyme; measured here: COMT max response; stronger effect = lower value.
The target of experiment [15] is Guanidinoacetate N-methyltransferase (Homo sapiens) (UniProt Q14353). The experiment is described as above. The following applies: activity change, negative = inhibition: at 57.3 µM (top of the series) unless noted.
In experiment [16] the target is Nicotinamide N-methyltransferase (Homo sapiens) (UniProt P40261). The description is as above. The following applies: MTase-Glo luminescence, SAH detection, recombinant enzyme; measured here: NNMT max response; stronger effect = lower value.
Nicotinamide N-methyltransferase (Homo sapiens), sequence (P40261 whole entry, looked up): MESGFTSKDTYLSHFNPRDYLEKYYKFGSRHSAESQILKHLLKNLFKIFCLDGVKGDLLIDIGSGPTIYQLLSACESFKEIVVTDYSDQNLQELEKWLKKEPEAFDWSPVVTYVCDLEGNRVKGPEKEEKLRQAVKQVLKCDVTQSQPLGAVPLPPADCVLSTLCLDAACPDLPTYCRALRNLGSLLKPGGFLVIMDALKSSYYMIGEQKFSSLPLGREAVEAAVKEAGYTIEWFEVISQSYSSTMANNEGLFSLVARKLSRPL
Experiment [17] concerns the target Phenylethanolamine N-methyltransferase (Homo sapiens) (UniProt P11086). The description is as above. The following applies: MTase-Glo luminescence, SAH detection, recombinant enzyme; measured here: PNMT max response; stronger effect = lower value.

Cytochrome P450 2D6 (Homo sapiens), sequence (P10635 whole entry, looked up): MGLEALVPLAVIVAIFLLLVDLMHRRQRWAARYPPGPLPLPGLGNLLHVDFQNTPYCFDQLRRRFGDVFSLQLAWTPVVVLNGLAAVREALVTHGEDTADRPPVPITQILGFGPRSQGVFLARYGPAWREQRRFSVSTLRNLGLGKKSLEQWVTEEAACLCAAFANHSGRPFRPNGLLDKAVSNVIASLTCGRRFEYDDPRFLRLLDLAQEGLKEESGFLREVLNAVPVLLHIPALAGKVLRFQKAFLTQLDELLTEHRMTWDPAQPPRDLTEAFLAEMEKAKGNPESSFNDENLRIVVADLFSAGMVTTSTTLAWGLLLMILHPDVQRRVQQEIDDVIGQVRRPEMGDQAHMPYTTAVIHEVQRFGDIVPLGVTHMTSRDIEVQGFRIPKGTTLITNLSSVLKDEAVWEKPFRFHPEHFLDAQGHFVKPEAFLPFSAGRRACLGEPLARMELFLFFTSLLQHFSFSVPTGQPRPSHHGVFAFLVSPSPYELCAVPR
Phenylethanolamine N-methyltransferase (Homo sapiens), sequence (P11086 whole entry, looked up): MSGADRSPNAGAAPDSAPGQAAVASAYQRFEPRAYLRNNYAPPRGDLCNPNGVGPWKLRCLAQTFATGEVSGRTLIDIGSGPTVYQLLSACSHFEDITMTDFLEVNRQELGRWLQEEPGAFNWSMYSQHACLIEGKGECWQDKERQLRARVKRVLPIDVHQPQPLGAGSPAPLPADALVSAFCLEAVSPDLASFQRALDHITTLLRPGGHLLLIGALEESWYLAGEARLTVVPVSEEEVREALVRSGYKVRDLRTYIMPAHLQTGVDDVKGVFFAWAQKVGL
Catechol O-methyltransferase (Homo sapiens), sequence (P21964 whole entry, looked up): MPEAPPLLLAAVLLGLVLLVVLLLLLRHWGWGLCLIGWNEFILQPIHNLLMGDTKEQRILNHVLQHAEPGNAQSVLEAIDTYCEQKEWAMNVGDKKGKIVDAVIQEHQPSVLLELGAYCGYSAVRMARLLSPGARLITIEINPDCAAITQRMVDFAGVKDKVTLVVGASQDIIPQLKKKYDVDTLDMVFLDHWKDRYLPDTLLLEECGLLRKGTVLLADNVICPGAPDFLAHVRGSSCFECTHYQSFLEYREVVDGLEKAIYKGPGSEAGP

In the case of `CC1=CC2/C=C(\C)CCC(O)C(O)/C=C/C(=O)OC23C(=O)NC(CC(C)C)C3C1C` (stereo not given), the Potency result in experiment [1] and in [2] was “inactive” throughout. Also, in experiment [3], the Potency was 8.93 µM (active). Also, the max response was -26.9% (inactive) in [4] and 9.99% (inactive) in experiment [5]. For the same molecule, the outcome in [6] is “inactive [at 17.4 µM]”.

As to `CC1CCCC(O)CCC/C=C/c2cc(O)cc(O)c2C(=O)O1` (stereo not given), the Potency result in experiment [7], in [1] and in [9] was “inactive” in each case. In addition, the Potency in [8] is 11.3 µM (active). The max response in [4] is -5.57% (inactive). For the same molecule, the outcome in experiment [5] was “inactive”.

With `Cc1cccc(NC(=O)NC2N=C(c3ccccc3)c3ccccc3N(CC(=O)c3ccccc3C)C2=O)c1` (stereo not given), the Potency entry in experiment [1], in [10] and in experiment [9] was “inactive” in each case. For the same molecule, the max response in [4] was 0.833% (inactive); in [5] it was 7.53% (inactive). Besides, the outcome in experiment [6] and in [11] was “inactive” each time.

On to `CC12Cc3cn[nH]c3C=C1CCC1C2CCC2(C)C1CCC2(C)O` (stereo not given), for which, in [4], the outcome was “inactive”. Further, the Potency entry in experiment [12], in [13] and in experiment [9] was “inactive” each time.

Take `C/C=C(\C)C(=O)OC1C2C3(C)CCC(OC4CC(OC)C(OC5OC(C)C(O)C(OC)C5O)C(C)O4)CC3CCC23OC32CCC(C(C)=O)C2(C)C1OC(=O)/C(C)=C/C` (stereo not given): the activity change, negative = cytotoxicity in experiment [1] was -5.07% [at 9.29 µM] (inactive); in experiment [13] it was 13% [at 11.6 µM] (inactive); in experiment [9], -30.2% [at 11.6 µM] (inactive). Also, the activity change, negative = viability loss in experiment [3] was -17.6% [at 9.23 µM] (inactive). Also, the activity change, negative = cell killing in experiment [8] is -23.1% [at 9.23 µM] (inactive). Further, the max response in experiment [4] is -2.9% (inactive); in experiment [5] it was -21.8% (inactive). In addition, in [6], the outcome was “inactive [at 9.27 µM]”.

With `CCCN(CCC)CCc1ccc(OC)c(OCCc2ccccc2)c1`, the Potency result in experiment [7], in experiment [1], in experiment [13] and in [9] was “inactive” each time. The Potency in [10] is 0.213 µM (active). Moreover, the max response in experiment [4] is 3.48% (inactive). Also, in experiment [5], the outcome is “inactive”.

`C[C@@H]1CCC2[C@@H](C)C(=O)OC3O[C@@]4(C)CCC1[C@]32OO4` (stereo not given in full): the Potency result in [1], in experiment [2], in experiment [13] and in experiment [9] was “inactive” throughout. The max response in [4] is -1.83% (inactive); in [5] it was -7.11% (inactive).

As for `Oc1ccc2c(c1)C13CCCC[C@H]1[C@@H](C2)N(CC1CCC1)CC3`, the Potency in [3] is 23 µM (active). Besides, the results for the activity in experiment [14], in [16] and in [17] were -7.63%, -13.8% and -7.17%, respectively. Besides, in experiment [15], the activity change, negative = inhibition is -6.87%. Further, the max response is -16.2% (inactive) in experiment [4] and -12.4% (inactive) in experiment [5]. The outcome in [6] is “inactive”. Moreover, in [13], the Potency result is “inactive”.

For the molecule `C=C1C(=O)O[C@@H]2[C@H]3C(=C)[C@@H](O)C[C@H]3C(=C)C[C@@H](O)[C@@H]12`, the Potency result in experiment [1], in [13] and in [9] was “inactive” in each case. The Potency in experiment [3] was 16.3 µM (active). For the same molecule, the max response in [4] is -8.41% (inactive); in [5], 6.92% (inactive).

On to `C=C[C@H]1CN2CCC1C[C@H]2[C@H](O)c1ccnc2ccccc12` (stereo not given in full), for which the Potency entry in experiment [1], in experiment [3], in experiment [13] and in experiment [9] was “inactive” throughout. Also, the figures for the max response in experiment [4] and in [5] were -4.97% (inactive) and 2.39% (inactive), respectively.
